Several values for one entry are separate records, joined by “and”; a condition that tells them apart may be missing. Equal values may be shown once. About 6,800 (1%) of roughly 650,000 compounds were called active. The sample holds actives, similar compounds and a random draw of the others, so the mix is not that of the screen. Cut-off read from the data, not from the text of the source: active = activation above about 4.9%; inactive = the rest.

The target in this experiment is G-protein coupled receptor 151 (Homo sapiens) (UniProt Q8TDV0). The experiment can be described thus: activators of human GPR151, primary screen, cell-based, PathHunter beta-arrestin, luminescence (AID 1508602).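 Note: 0% = median of compound wells and 100% = cells with positive control.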 To be noted: PathHunter beta-arrestin GPR151 cells, at 11.2 µM, active compounds read high.
Chain of G-protein coupled receptor 151 (Homo sapiens) (Q8TDV0 whole entry, looked up): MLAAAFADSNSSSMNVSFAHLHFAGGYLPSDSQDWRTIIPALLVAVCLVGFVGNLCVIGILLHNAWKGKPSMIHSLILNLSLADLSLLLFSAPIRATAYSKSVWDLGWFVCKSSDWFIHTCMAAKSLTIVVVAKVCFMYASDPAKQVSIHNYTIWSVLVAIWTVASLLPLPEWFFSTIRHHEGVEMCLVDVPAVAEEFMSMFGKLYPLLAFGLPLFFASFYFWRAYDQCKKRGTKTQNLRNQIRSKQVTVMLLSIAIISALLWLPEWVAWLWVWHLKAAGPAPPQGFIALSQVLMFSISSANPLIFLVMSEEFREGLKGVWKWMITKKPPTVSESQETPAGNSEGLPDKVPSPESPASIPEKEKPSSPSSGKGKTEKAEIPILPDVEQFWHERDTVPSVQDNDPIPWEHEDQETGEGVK
As to `COC(=O)c1ccccc1NC(=O)c1ccc(CN(c2ccc(C)c(C)c2)S(C)(=O)=O)cc1`, the activation is -0.0331% (inactive).
Turning to `COC(=O)c1cccc(-n2c3nc(=O)[nH]c(=O)c-3cc3ccccc32)c1`, the activation is -0.76% (inactive).
In the case of `CCOC(=O)c1sc(NC(=O)CSc2ncccn2)c(C#N)c1C`, the activation is 4.97% (active).
Consider `COc1ccccc1C1CCCN1C(=O)C1CC(Cc2ccc(F)cc2)=NO1` (centres undefined), for which the activation was 1.31% (inactive).
Consider `CCOC(=O)C1=C(N)OC2=C(C(=O)CC(C)(C)C2)C1c1cc(OC)ccc1F` (centres undefined), for which the activation is -1.02% (inactive).
Take `CCn1c(NCCO)nc2ccccc21`: the activation was 1.96% (inactive).
On to `Cc1nnc(SCC(=O)NCc2ccccc2)s1`, for which the activation was 6.39% (active).
Consider `COc1ccc(C2=NN(C(=O)c3cc(OC)c(OC)c(OC)c3)C(c3ccc(Cl)cc3)C2)cc1OC` (centres undefined), for which the activation was 7.04% (active).
Consider `COc1ccc(/C(O)=C2/C(=O)C(=O)N(CCCC(=O)O)C2c2ccc(O)cc2)cc1` (centres undefined), for which the activation was 0.777% (inactive).
With `CCOc1ccc(-n2c(C)nc3cc(C(=O)NCC(OCC)OCC)ccc32)cc1`, the activation is -0.917% (inactive).
For `CCCCOC(=O)c1ccc(NC(=O)C2C3C=CC(O3)C2C(=O)O)cc1` (centres undefined), the activation is -1.25% (inactive).
Consider `O=C1CCC(CCC(=O)N2CCCC2)(Cc2cccc3ccccc23)N1` (centres undefined), for which the activation is 0.278% (inactive).
Turning to `CCN(CC)C(=O)C1CCCN(c2cccc(C(=O)NCCc3ccc(OC)cc3)n2)C1` (centres undefined), the activation was 5.87% (active).
With `Cc1ccc(C(C)C)c(OCCNC(=O)c2cccs2)c1`, the activation was 0.446% (inactive).
The figure for `O=C(CSc1nnc(NC(=O)CCc2ccccc2)s1)NCc1ccc(F)cc1` is -2.57% (inactive).
In the case of `Cc1ccc(C)c(NC(=O)CN(C)S(=O)(=O)c2ccc3nc(-c4ccccc4)[nH]c3c2)c1`, the activation was -2.02% (inactive).
The figure for `CC(C)n1c(=O)[nH]c2c(C(N)=O)nc(-c3ccc(-c4ccccc4)cc3)nc21` is 5.61% (active).
For the compound `COC(CNC(=O)CC(NS(=O)(=O)c1ccc(C)cc1)c1ccco1)OC` (centres undefined), the activation was -0.827% (inactive).
With `CC(=O)Cn1c(=O)c2c(nc3n2CCCN3c2ccc(Br)cc2)n(C)c1=O`, the activation is 5.99% (active).
With `C=CSC1=C(C#N)C(c2cccc3ccccc23)CC(=O)N1` (centres undefined), the activation was 0.0614% (inactive).
Consider `CCOC(=O)c1cc2cccnc2nc1C`, for which the activation was 0.721% (inactive).
The same measure for `CNC(=O)Cn1ncc2c3ccccc3n(Cc3ccccc3)c2c1=O`: 0.452% (inactive); for `COc1ccc(CN2CCOc3ccc(C(C)(O)CN(C)C)cc3C2)c(Cl)c1OC` (centres undefined): -0.16% (inactive).
Regarding `CS(=O)(=O)N(CC(=O)Nc1ccc(F)cc1F)c1cccc([N+](=O)[O-])c1`, the activation was -0.142% (inactive).
Consider `COc1ccc(OCCCC(=O)Nc2ccccc2)cc1`, for which the activation was -0.655% (inactive).
With `O=C(Cn1c(NCCO)nc2ccccc21)c1ccc(Cl)cc1Cl`, the activation is 7.58% (active).
As to `Cc1ccc(C)c(NC(=O)C(Cc2ccccc2)N2C(=O)c3cccc([N+](=O)[O-])c3C2=O)c1` (centres undefined), the activation is 1.63% (inactive).
The figure for `Cc1cccc(OCCNC(=S)NC(=O)c2cccnc2)c1` is 7.55% (active); for `COC(=O)CN1C(=O)c2cccnc2Oc2ccc(C)cc21` it is -1.68% (inactive).
The figure for `CCOC(C(=O)c1ccccc1)c1ccccc1` (centres undefined) is -0.174% (inactive); for `CCOc1cc2c(cc1OCC)C(c1ccc(OC)c(C)c1)NCC2` (centres undefined) it is 0.975% (inactive).
In the case of `FC(F)(F)c1cccc(CNc2ncnc3nc(N4CCOCC4)[nH]c23)c1`, the activation is 1.38% (inactive).
The same measure for `CC(=O)N(C)c1ccc(N=Cc2ccc3ccccc3c2)cc1`: -0.522% (inactive).
As to `COc1ccc(C(=O)N2CCCN(c3nc4cc(C)c(C)cc4cc3C#N)CC2)cc1OC`, the activation was 2.69% (inactive).
In the case of `CCNc1nc2ccc(C(=O)Nc3ccc(NC(C)=O)cc3)cc2s1`, the activation was -3.46% (inactive).
Take `Cc1ccc(C2=NC(c3ccc(F)cc3)NC(c3cc(Cl)ccc3O)C2)cc1` (centres undefined): the activation is 1.41% (inactive).
For `CC(C)CC(C(=O)Nc1ccc(Cl)cc1)N1C(=O)c2ccccc2C1=O` (centres undefined), the activation was -0.915% (inactive).
On to `O=C1CSC(c2ccccc2Br)N1c1ccc(F)c(Cl)c1` (centres undefined), for which the activation was -1.29% (inactive).
As for `Cc1cccc(CN2CCC(n3nccc3NC(=O)C(C)(C)C)CC2)c1`, the activation is -0.39% (inactive).
As for `Cc1ccc(N=Cc2c(O)[nH]c(=S)[nH]c2=O)cc1C`, the activation is 0.392% (inactive).
Consider `CCCSc1[nH]c(=O)c(C(=O)O)cc1C#N`, for which the activation is -0.367% (inactive).
As for `CCOC(=O)C1=C(C)N(Cc2ccco2)C(=O)C1(NC(=O)c1ccccc1)C(F)(F)F` (centres undefined), the activation was 0.126% (inactive).
`O=C(NCCCN=C1NS(=O)(=O)c2ccccc21)c1ccc(Cl)c(Cl)c1`: the activation is -0.637% (inactive).
In the case of `CCOC(=O)c1[nH]c2ccc(OC)cc2c1NC(=O)CN(C)C`, the activation is 6.75% (active).
Turning to `CCCOC1(C(F)(F)F)NC(=O)N(c2ccc(C(C)C)cc2)C1=O` (centres undefined), the activation was 10.8% (active).
As to `CC(C)(C)c1ccc(OCCCCNCCO)cc1`, the activation is 0.146% (inactive).
Consider `O=C(O)COc1ccc(NC(=O)/C=C/c2ccco2)cc1`, for which the activation is 3.09% (inactive).
In the case of `COc1ccc(/C=N/N=C2/NC(=O)CS2)c(OC)c1`, the activation was -0.156% (inactive).
The same measure for `O=C(NCCN1CCOCC1)c1cncc(-c2ccccc2)c1`: -0.0692% (inactive); for `CCOc1ccc(CN2CCN(Cc3ccc4cc(F)ccc4n3)CC2CCO)cc1` (centres undefined): -0.448% (inactive).
In the case of `CNC(=O)C(NC(=O)c1ccc([N+](=O)[O-])cc1)C12CC3CC(CC(C3)C1)C2` (centres undefined), the activation is 0.352% (inactive).
For `CCc1cc2cc(OC)ccc2nc1SCC(=O)Nc1nccs1`, the activation was 0.182% (inactive).
As for `COCCOC(=O)C1=C(N)OC2=C(C(=O)CC(C)(C)C2)C1c1ccc(F)c(F)c1` (centres undefined), the activation is 0.277% (inactive).
With `CC1(C)CC(=O)c2cc(C(=O)Nc3cccc(F)c3)c(=O)n(-c3ccccc3)c2C1`, the activation was 0.451% (inactive).
In the case of `CCOC(=O)c1sc(NC(=O)CSc2nnc(-c3ccccc3)o2)c(C#N)c1C`, the activation was -0.17% (inactive).
As to `O=C(c1cc([N+](=O)[O-])ccc1NC1CCCCC1)N1CCOCC1`, the activation was 9.09% (active).
In the case of `O=S(=O)(c1ccc2c(c1)CCCC2)N1CCOC(c2ccccc2)C1` (centres undefined), the activation was -1.43% (inactive).
As to `CC(=O)c1cccc(-c2cc(C(=O)Nc3ccc(N4CCOCC4)cc3)ccn2)c1`, the activation is 1.66% (inactive).
Consider `NC(=O)NC(=O)COC(=O)/C=C/c1ccccc1Cl`, for which the activation was 1.72% (inactive).
For the compound `Oc1ccc(-c2cnc3ccc(NC4CCOCC4)nn23)cc1`, the activation is -0.504% (inactive).
In the case of `COc1ccc(NC(=O)/C(C#N)=C/c2ccccc2[N+](=O)[O-])cc1`, the activation is 0.536% (inactive).
Turning to `Cc1cccc2c(C(=O)N3CCOCC3)cc(-c3ccccc3)nc12`, the activation was 0.152% (inactive).
Take `C=C(C)Cn1c(N2CCN(CCO)CC2)nc2c1c(=O)[nH]c(=O)n2C`: the activation is -0.406% (inactive).
The same measure for `Cc1ccc(NC(=O)C2CCCN(S(=O)(=O)c3ccc4c(c3)oc(=O)n4C)C2)cc1C` (centres undefined): -0.645% (inactive); for `CC(C)(C)c1cnnn1-c1ccc(C(=O)/C=C\c2ccco2)cc1`: 0.0135% (inactive); for `COc1ccc([C@H](O)[C@@H]2CCCN(C(=O)OC(C)(C)C)C2)cc1`: 0.253% (inactive).
For the compound `Cc1ccnc(NC(=O)Nc2sc3nc4n(c(=O)c3c2C)CCC(C)CC4)c1` (centres undefined), the activation is 0.22% (inactive).
For `O=C(CSc1nnc(Cc2ccccc2)o1)c1ccc([N+](=O)[O-])cc1`, the activation is -0.861% (inactive).
With `CCCCCC(=O)OCCNC(=O)c1cc2ccccc2oc1=O`, the activation was -0.976% (inactive).
As to `COc1cccc(N(CC(=O)NCCSc2ccccn2)S(C)(=O)=O)c1`, the activation is 1.03% (inactive).
The same measure for `C#CCN1C(=O)C(O)(CC(=O)c2ccc(Br)cc2)c2ccccc21` (centres undefined): 4.05% (inactive).
Turning to `CCCNc1nc(Cl)nc2c1ncn2Cc1ccc(C(F)(F)F)cc1`, the activation is 0.16% (inactive).
Consider `CCOC(=O)c1sc(NC(C)=O)c(C#N)c1C`, for which the activation is -1.06% (inactive) and -0.982% (inactive).
As for `CCOC(=O)c1ccc(NC(=O)c2ncn(-c3ccccc3)n2)cc1`, the activation is 5.91% (active).
On to `Cc1ccc(-c2noc(CNC(=O)c3cc(C)ccc3C)n2)cc1`, for which the activation was 0.749% (inactive).
In the case of `Cc1cc(C)cc(N(C(C)C(=O)Nc2ccc(Cl)cc2)S(C)(=O)=O)c1` (centres undefined), the activation was -1.25% (inactive).
The same measure for `NC(=O)c1ccc(NC(=O)CSc2nc(N)c(NC(=O)c3ccccc3)c(=O)[nH]2)cc1`: -0.254% (inactive); for `CN1CCN(CC(O)COCc2ccc3c(c2)OCO3)CC1` (centres undefined): 10.1% (active); for `COc1cccc(/C=C2\C(=O)NC(=O)N(c3ccccc3Cl)C2=O)c1`: 1.26% (inactive).
Turning to `COc1ccc(CCNC(=S)NCc2cc(C)n(C)n2)cc1OC`, the activation is 14.1% (active).
Turning to `CC/C=C\C/C=C\C/C=C\C/C=C\C/C=C\C[C@H]1O[C@H]1CCC(=O)OC`, the activation was 0.982% (inactive).
As to `Cn1ncc2c(NNC(=O)c3ccc(C(C)(C)C)cc3)ncnc21`, the activation was 1.02% (inactive).
The same measure for `Cc1ccc(OCC(=O)Nc2ccc(C)c(Cl)c2)cc1C`: 1.59% (inactive).
Regarding `O=C1c2ccccc2C(=O)N1CNc1ccc(Cc2ccncc2)cc1`, the activation was -0.716% (inactive).
Turning to `COc1ccccc1-c1cc(N)n(S(=O)(=O)c2ccccc2)n1`, the activation is -0.0893% (inactive).
`Nc1cccc(-c2ncc(C(=O)NC3CC3)s2)c1`: the activation was -0.0842% (inactive).
In the case of `COc1nc(Nc2ccccc2)nc(-c2csc3ccccc23)n1`, the activation is -0.667% (inactive).
As for `CCOc1ccccc1-c1cc(C(=O)N2CCOCC2)c2ccccc2n1`, the activation was 13.1% (active).
The same measure for `Cc1ccc2c(c1)N(CC(=O)N(Cc1ccccc1)Cc1ccc3c(c1)OCO3)C(=O)CO2`: 1.35% (inactive).

(Values after PubChem BioAssay AID1508602 (The Scripps Research Institute Molecular Screening Center, 2020).)
